Assay results reported in PubChem BioAssay (Tox21).
Records with an inconclusive call do not appear. Some structures have more than one record in an assay (separate samples or runs), and their calls can disagree. Activity calls are given as the source filed them. Calls come from the whole dose curve; as a rule, active = well fitted curve in the direction sought with a large enough effect in the repeat runs; inconclusive = weak or mixed curves; inactive = no such curve, though single readings can be large; an effect the other way counts as inactive or inconclusive.

Legend:
[1] = qHTS RealTime-Glo MT Cell Viability Assay in HEK293 cells - 0 hour (AID 1224880); note: top concentration of the series differs between compounds; nearly all actives have a fitted effect of over 45% in size
Outline: (§1)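 HEK293 cells mixed with RealTime-Glo reagents (NanoLuc plus cell-permeant prosubstrate) at 600 cells/well, preincubated 5 h at 37 C/5% CO2, then given 23 nL compound in DMSO. Nonlytic luminescence from viable cells was read at 0, 8, 16, 24, 32 and 40 h.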

[2] = A CellTox Green Cytotoxicity Assay to monitor cytotoxicity in HEK293 cells - 32 hour (AID 1224881); note: nearly all actives have a fitted effect of over 40% in size; note: potency is the fitted concentration of half-maximal effect
Outline: (§2)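 HEK293 cells premixed with CellTox Green dye were seeded at 600 cells/well and left 5 h at 37 C/5% CO2 before pin transfer of 23 nL compound in DMSO. Fluorescence from dye bound to dead-cell DNA was read during 40 h treatment.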

[3] = A CellTox Green Cytotoxicity Assay to monitor cytotoxicity in HepG2 cells - 0 hour (AID 1224882); note: nearly all actives have a fitted effect of over 35% in size
Outline: (§3)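 HepG2 cells were seeded together with the CellTox Green dye at 600 cells/well, left 5 h at 37 C/5% CO2, then given compounds in DMSO. Fluorescence from dye bound to dead-cell DNA was read repeatedly over 40 h of treatment at 37 C.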

[4] = A CellTox Green Cytotoxicity Assay to monitor cytotoxicity in HepG2 cells - 32 hour (AID 1224883); note: nearly all actives have a fitted effect of over 50% in size; note: potency is the fitted concentration of half-maximal effect
Outline: as §3

[5] = A CellTox Green Cytotoxicity Assay to monitor cytotoxicity in HEK293 cells - 8 hour (AID 1224884); note: nearly all actives have a fitted effect of over 35% in size
Outline: as §2

[6] = qHTS RealTime-Glo MT Cell Viability Assay in HepG2 cells - 16 hour (AID 1224885); note: nearly all actives have a fitted effect of over 50% in size
Outline: (§4)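 Tox21 10K library screened in qHTS format on HepG2 cells carrying RealTime-Glo reagents. Compounds were added after a 5 h preincubation, and the luminescent signal from continuous culture was measured repeatedly during 40 h treatment.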

[7] = qHTS RealTime-Glo MT Cell Viability Assay in HEK293 cells - 24 hour (AID 1224886); note: top concentration of the series differs between compounds; nearly all actives have a fitted effect of over 50% in size
Outline: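 Luminescence generated by NanoLuc from substrate produced by living HEK293 cells served as the viability signal. Each value reflects the reading at its stated time point during continuous 40 h compound exposure at 37 C.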

[8] = qHTS RealTime-Glo MT Cell Viability Assay in HEK293 cells - 8 hour (AID 1224887); note: top concentration of the series differs between compounds; nearly all actives have a fitted effect of over 50% in size
Outline: as §1

[9] = A CellTox Green Cytotoxicity Assay to monitor cytotoxicity in HEK293 cells - 16 hour (AID 1224888); note: nearly all actives have a fitted effect of over 35% in size
Outline: as §2

[10] = qHTS RealTime-Glo MT Cell Viability Assay in HepG2 cells - 0 hour (AID 1224889); note: nearly all actives have a fitted effect of over 50% in size
Outline: as §4
% is set by controls: 0 for no effect and ±100 for the full control effect.

NC(=O)c1ccc(N)cc1
inactive: Potency [1] | Potency [2] | Potency [3] | Potency [4] | Potency [5] | Potency [6] | Potency [7] | Potency [8] | Potency [9] | Potency [10]

N=C(N)c1ccc2cc(OC(=O)c3ccc(N=C(N)N)cc3)ccc2c1
inactive: Potency [1] | Potency [2] | Potency [3] | Potency [4] | Potency [5] | Potency [6] | Potency [7] | Potency [8] | Potency [9] | Potency [10]

N[C@H](C(=O)O)c1ccc(O)cc1
inactive: activity change, negative = cytotoxicity [1] -0.65% [at 15.8 µM] | Potency [2] | cytotoxicity [3] -7.08% [at 15.8 µM] | cytotoxicity increase [4] -6.23% [at 15.8 µM] | cytotoxicity increase [5] 0.0185% [at 15.8 µM] | activity change, negative = cytotoxic [6] 1.01% [at 15.8 µM] | activity change, negative = cytotoxicity [7] 1.77% [at 15.8 µM] | activity change [9] 0.584% [at 15.8 µM, stronger effect = higher value] | activity change, negative = cytotoxicity [10] 1.28% [at 15.8 µM]

CCS(=O)(=O)c1ccc(OC)c(C(=O)OC)c1
inactive: Potency [1] | Potency [2] | Potency [3] | Potency [4] | Potency [5] | Potency [6] | Potency [7] | Potency [8] | Potency [9] | Potency [10]

CC(C)CCCC(C)N (stereo unspecified)
inactive: Potency [1] | Potency [2] | Potency [3] | Potency [4] | Potency [5] | Potency [6] | Potency [7] | Potency [8] | Potency [9] | Potency [10]

NS(=O)(=O)c1ccc(C(=O)O)cc1
inactive: Potency [1] | Potency [2] | Potency [3] | Potency [4] | Potency [5] | Potency [6] | Potency [7] | Potency [8] | Potency [9] | Potency [10]

CCOC(=O)c1ccc(C)cc1
inactive: Potency [1] | Potency [2] | Potency [3] | Potency [4] | Potency [5] | Potency [6] | Potency [7] | Potency [9] | Potency [10]

Cc1c(O)cccc1O
inactive: Potency [1] | Potency [2] | Potency [3] | Potency [4] | Potency [5] | Potency [6] | Potency [7] | Potency [8] | Potency [9] | Potency [10]

OC[C@]1(O)OC[C@@H](O)[C@H](O)[C@@H]1O
inactive: Potency [1] | Potency [2] | Potency [3] | Potency [4] | Potency [5] | Potency [6] | Potency [7] | Potency [9] | Potency [10]

CCCCCSCCCCC
inactive: Potency [1] | Potency [2] | Potency [3] | Potency [4] | Potency [5] | Potency [6] | Potency [7] | Potency [8] | Potency [9] | Potency [10]

C[C@@H]1CCN(C(=O)[C@H](CCCN=C(N)N)NS(=O)(=O)c2cccc3c2NC[C@H](C)C3)[C@@H](C(=O)O)C1
inactive: Potency [1] | Potency [2] | Potency [3] | Potency [4] | Potency [5] | Potency [6] | Potency [7] | Potency [8] | Potency [9] | Potency [10]

O=C(c1ccccc1)C1CCCCC1
active: Potency [2] 24.5 µM | Potency [4] 49 µM
inactive: Potency [1] | Potency [3] | Potency [5] | Potency [6] | Potency [7] | Potency [8] | Potency [9] | Potency [10]

C=COCC1CCC(CO)CC1 (stereo unspecified)
inactive: Potency [1] | Potency [2] | Potency [3] | Potency [4] | Potency [5] | Potency [6] | Potency [7] | Potency [8] | Potency [9] | Potency [10]

CN1N=C(C(N)=O)CCC1=O
inactive: Potency [1] | Potency [2] | Potency [3] | Potency [4] | Potency [5] | Potency [6] | Potency [7] | Potency [9] | Potency [10]

CCc1nccnc1CC
inactive: activity change, negative = cytotoxicity [1] -3.54% [at 15.8 µM] | Potency [2] | cytotoxicity [3] -0.271% [at 15.8 µM] | cytotoxicity increase [4] 4.25% [at 15.8 µM] | cytotoxicity increase [5] -4.27% [at 15.8 µM] | activity change, negative = cytotoxic [6] -1.18% [at 15.8 µM] | activity change, negative = cytotoxicity [7] 6.29% [at 15.8 µM] | activity change, negative = cytotoxicity [8] -0.69% [at 15.8 µM] | activity change [9] -4.2% [at 15.8 µM, stronger effect = higher value] | activity change, negative = cytotoxicity [10] -0.513% [at 15.8 µM]

CC(C)=CCCC(C)CC(=O)O (stereo unspecified)
inactive: Potency [1] | Potency [2] | Potency [3] | Potency [4] | Potency [5] | Potency [6] | Potency [7] | Potency [8] | Potency [9] | Potency [10]

CCC=O
inactive: Potency [1] | Potency [2] | Potency [3] | Potency [4] | Potency [5] | Potency [6] | Potency [7] | Potency [8] | Potency [9] | Potency [10]

O=S(O)CO
inactive: Potency [1] | Potency [2] | Potency [3] | Potency [4] | Potency [5] | Potency [6] | Potency [7] | Potency [8] | Potency [9] | Potency [10]

CC(C)(O)C#CC(C)(C)O
inactive: Potency [1] | Potency [2] | Potency [3] | Potency [4] | Potency [5] | Potency [6] | Potency [7] | Potency [8] | Potency [9] | Potency [10]

COc1ccccc1OCC(O)CN1CCN(CC(=O)Nc2c(C)cccc2C)CC1 (stereo unspecified)
inactive: Potency [1] | Potency [2] | Potency [3] | Potency [4] | Potency [5] | Potency [6] | Potency [7] | Potency [8] | Potency [9] | Potency [10]

CCCCCCCCCCCCCCCCC
inactive: Potency [1] | Potency [2] | Potency [3] | Potency [4] | Potency [5] | Potency [6] | Potency [7] | Potency [8] | Potency [9] | Potency [10]

C=CCCCCCCCCC=O
inactive: Potency [1] | Potency [2] | Potency [3] | Potency [4] | Potency [5] | Potency [6] | Potency [7] | Potency [8] | Potency [9] | Potency [10]

CCCCOCCOCCOCc1cc2c(cc1CCC)OCO2
inactive: Potency [1] | Potency [2] | Potency [3] | Potency [5] | Potency [6] | Potency [7] | Potency [8] | Potency [9] | Potency [10]
22.1 µM (active) and inactive: Potency [4]
